Measurements published in paper PMC7862700, “An all-to-all approach to the identification of sequence-specific readers for epigenetic DNA modifications on cytosine”.

Key:
Assay in all cases: DAPPL (digital affinity profiling via proximity ligation, sequencing); 10 mM Tris-HCl pH 7.5, 50 mM NaCl, 1 mM DTT, 4% glycerol, room temperature, 30 min; GST-TFs on glutathione beads, 16-mer random dsDNA library, 0.1% formaldehyde crosslink after washing; high values mean tight binding
FLI1 = target: T1, FLI1 (Homo sapiens, UniProt Q01543 1-452); details: protein: recombinant; tags: N-terminal GST; dsDNA, one strand shown
T1 sequence: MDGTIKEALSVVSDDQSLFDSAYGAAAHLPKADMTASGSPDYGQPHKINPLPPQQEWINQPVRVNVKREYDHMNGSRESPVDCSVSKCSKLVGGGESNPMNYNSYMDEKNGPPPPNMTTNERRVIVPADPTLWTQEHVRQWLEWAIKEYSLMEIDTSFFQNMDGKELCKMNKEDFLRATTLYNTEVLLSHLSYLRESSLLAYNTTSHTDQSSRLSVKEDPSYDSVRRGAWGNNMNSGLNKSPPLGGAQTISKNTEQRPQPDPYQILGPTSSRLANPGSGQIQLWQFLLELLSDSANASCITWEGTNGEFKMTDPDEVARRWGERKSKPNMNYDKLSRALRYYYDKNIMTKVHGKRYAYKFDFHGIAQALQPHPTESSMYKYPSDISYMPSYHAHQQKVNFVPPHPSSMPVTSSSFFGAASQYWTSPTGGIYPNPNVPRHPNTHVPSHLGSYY
Outline: (§1)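 Sequencing on an Illumina NextSeq500 followed washing, crosslinking with 0.1% formaldehyde, proximity ligation (BsaI/T4 ligase, 1 h, 37 °C) and PCR amplification of pools that had been incubated for 30 min at room temperature with 200 nmole of a random double-stranded 16-mer DNA library in Tris/NaCl/DTT/glycerol buffer. Each pool held DNA-barcoded human transcription factors, expressed in yeast as GST fusions and captured on glutathione beads, plus a tag-only sample. Binding signal is a hexamer's read frequency for a factor divided by its frequency in the tag-only sample.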

ELK1 = target: T2, ELK1 (Homo sapiens, UniProt P19419 1-428); details: protein: recombinant; tags: N-terminal GST; dsDNA, one strand shown
T2 sequence: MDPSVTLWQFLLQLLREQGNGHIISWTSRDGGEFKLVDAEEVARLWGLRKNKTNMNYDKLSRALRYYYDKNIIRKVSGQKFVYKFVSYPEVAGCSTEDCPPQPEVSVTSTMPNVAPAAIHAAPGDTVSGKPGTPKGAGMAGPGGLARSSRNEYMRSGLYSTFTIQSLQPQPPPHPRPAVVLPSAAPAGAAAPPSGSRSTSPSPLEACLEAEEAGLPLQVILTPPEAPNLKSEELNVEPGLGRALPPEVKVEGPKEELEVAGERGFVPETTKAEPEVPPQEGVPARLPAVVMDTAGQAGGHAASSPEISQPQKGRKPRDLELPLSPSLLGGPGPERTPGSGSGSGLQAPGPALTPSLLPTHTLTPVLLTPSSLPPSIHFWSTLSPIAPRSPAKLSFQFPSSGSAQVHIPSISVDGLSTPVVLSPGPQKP
Outline: as §1

GABPA = target: T3, GABPA (Homo sapiens, UniProt Q06546 1-454); details: protein: recombinant; tags: N-terminal GST; dsDNA, one strand shown
T3 sequence: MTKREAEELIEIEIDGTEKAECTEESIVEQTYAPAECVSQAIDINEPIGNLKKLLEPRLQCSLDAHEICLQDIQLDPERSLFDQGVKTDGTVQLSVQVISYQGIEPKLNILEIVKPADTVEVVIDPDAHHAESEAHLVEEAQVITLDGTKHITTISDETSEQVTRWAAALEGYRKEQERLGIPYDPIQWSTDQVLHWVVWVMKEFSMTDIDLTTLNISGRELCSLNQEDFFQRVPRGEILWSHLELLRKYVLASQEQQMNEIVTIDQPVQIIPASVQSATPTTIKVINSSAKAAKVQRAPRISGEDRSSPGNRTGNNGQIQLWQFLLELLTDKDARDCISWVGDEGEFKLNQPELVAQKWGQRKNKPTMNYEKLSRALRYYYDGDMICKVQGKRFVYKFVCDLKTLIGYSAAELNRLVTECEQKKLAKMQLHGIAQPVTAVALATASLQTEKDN
Outline: as §1

ERG = target: T4, ERG (Homo sapiens, UniProt P11308 1-479); details: protein: recombinant; tags: N-terminal GST; dsDNA, one strand shown
T4 sequence: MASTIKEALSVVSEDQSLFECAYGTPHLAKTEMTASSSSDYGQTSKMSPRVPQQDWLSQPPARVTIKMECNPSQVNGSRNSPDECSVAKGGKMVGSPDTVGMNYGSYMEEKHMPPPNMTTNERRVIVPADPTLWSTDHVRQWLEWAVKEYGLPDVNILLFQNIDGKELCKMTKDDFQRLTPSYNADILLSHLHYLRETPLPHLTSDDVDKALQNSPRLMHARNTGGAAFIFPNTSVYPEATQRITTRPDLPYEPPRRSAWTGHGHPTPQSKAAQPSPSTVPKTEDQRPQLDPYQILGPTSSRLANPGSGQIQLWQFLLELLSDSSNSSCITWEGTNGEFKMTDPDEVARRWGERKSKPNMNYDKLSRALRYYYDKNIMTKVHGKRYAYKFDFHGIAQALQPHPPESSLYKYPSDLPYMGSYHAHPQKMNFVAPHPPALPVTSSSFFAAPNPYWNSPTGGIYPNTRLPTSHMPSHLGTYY
Outline: as §1

ELF1 = ELF1 (Homo sapiens, UniProt P32519 1-619); details: protein: recombinant; tags: N-terminal GST; dsDNA, one strand shown
Outline: as §1

EHF = target: T5, EHF (Homo sapiens, UniProt Q9NZC4 1-300); details: protein: recombinant; tags: N-terminal GST; dsDNA, one strand shown
T5 sequence: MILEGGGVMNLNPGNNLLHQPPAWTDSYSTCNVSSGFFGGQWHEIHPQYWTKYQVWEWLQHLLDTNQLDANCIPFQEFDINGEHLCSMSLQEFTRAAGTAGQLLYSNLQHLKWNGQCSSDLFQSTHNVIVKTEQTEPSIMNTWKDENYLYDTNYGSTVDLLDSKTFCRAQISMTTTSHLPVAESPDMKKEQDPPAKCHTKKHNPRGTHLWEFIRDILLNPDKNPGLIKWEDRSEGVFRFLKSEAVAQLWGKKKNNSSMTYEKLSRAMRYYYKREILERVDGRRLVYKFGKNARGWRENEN
Outline: as §1

SPI1 = SPI1 (Homo sapiens, UniProt P17947 1-270); details: protein: recombinant; tags: N-terminal GST; dsDNA, one strand shown
Outline: as §1

SPIB = SPIB (Homo sapiens, UniProt Q01892 1-262); details: protein: recombinant; tags: N-terminal GST; dsDNA, one strand shown
Outline: as §1

ELK3 = target: T6, ELK3 (Homo sapiens, UniProt P41970 1-407); details: protein: recombinant; tags: N-terminal GST; dsDNA, one strand shown
T6 sequence: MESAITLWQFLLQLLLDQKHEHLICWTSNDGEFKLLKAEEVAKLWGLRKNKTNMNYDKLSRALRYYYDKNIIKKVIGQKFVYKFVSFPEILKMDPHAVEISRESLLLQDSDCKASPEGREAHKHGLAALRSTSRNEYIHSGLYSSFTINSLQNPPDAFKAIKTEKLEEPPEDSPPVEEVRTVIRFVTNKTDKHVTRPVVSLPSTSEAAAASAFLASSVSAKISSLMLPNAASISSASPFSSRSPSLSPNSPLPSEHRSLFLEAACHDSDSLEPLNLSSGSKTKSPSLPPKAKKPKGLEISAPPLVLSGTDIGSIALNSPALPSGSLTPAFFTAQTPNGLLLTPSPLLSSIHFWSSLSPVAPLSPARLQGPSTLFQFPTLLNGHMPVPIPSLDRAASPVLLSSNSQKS
Outline: as §1

FEV = target: T7, FEV (Homo sapiens, UniProt Q99581 1-238); details: protein: recombinant; tags: N-terminal GST; dsDNA, one strand shown
T7 sequence: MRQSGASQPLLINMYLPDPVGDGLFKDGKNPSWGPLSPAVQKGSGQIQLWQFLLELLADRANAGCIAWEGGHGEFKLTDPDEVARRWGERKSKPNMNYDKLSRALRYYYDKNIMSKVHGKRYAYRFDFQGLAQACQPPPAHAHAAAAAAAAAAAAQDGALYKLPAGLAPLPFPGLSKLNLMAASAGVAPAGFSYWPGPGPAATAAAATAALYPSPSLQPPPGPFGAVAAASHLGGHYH
Outline: as §1

ETV5 = ETV5 (Homo sapiens, UniProt P41161 1-510); details: protein: recombinant; tags: N-terminal GST; dsDNA, one strand shown
Outline: as §1

HSF1 = HSF1 (Homo sapiens, UniProt Q00613 1-529); details: protein: recombinant; tags: N-terminal GST; chain copies: 3; dsDNA, one strand shown
Outline: as §1

SPIC = target: T8, SPIC (Homo sapiens, UniProt Q8N5J4 1-248); details: protein: recombinant; tags: N-terminal GST; dsDNA, one strand shown
T8 sequence: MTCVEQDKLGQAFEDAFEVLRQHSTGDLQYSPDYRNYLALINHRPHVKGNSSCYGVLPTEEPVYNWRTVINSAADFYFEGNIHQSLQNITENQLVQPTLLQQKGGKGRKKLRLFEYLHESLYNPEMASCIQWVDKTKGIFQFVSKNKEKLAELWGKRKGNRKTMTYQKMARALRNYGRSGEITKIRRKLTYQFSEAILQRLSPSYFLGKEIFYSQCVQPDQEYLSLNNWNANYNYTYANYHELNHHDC
Outline: as §1

ELF4 = ELF4 (Homo sapiens, UniProt Q99607 1-663); details: protein: recombinant; tags: N-terminal GST; dsDNA, one strand shown
Outline: as §1

ELK4 = target: T9, ELK4 (Homo sapiens, UniProt P28324-2 1-405); details: protein: recombinant; tags: N-terminal GST; dsDNA, one strand shown
T9 sequence: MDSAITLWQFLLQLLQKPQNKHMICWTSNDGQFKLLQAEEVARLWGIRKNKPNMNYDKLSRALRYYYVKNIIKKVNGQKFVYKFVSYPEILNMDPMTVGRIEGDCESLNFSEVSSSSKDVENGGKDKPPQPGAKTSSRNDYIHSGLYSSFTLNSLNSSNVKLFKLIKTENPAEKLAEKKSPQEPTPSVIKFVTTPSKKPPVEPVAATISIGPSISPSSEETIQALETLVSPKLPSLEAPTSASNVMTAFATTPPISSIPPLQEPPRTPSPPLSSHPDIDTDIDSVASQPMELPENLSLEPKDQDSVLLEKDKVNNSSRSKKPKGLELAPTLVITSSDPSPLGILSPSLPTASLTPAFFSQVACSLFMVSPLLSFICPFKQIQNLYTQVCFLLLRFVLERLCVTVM
Outline: as §1

ETV2 = target: T10, ETV2 (Homo sapiens, UniProt O00321 1-342); details: protein: recombinant; tags: N-terminal GST; dsDNA, one strand shown
T10 sequence: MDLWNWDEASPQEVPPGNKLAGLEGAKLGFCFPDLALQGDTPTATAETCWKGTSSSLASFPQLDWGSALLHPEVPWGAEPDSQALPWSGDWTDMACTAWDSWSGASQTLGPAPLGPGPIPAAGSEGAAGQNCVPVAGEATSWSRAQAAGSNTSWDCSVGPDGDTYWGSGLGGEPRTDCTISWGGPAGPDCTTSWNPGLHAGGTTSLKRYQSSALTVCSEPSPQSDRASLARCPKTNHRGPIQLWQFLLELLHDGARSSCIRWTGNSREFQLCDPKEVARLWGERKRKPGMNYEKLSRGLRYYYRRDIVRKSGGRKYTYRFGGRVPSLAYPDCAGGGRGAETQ
Outline: as §1

ELF3 = target: T11, ELF3 (Homo sapiens, UniProt P78545 1-371); details: protein: recombinant; tags: N-terminal GST; dsDNA, one strand shown
T11 sequence: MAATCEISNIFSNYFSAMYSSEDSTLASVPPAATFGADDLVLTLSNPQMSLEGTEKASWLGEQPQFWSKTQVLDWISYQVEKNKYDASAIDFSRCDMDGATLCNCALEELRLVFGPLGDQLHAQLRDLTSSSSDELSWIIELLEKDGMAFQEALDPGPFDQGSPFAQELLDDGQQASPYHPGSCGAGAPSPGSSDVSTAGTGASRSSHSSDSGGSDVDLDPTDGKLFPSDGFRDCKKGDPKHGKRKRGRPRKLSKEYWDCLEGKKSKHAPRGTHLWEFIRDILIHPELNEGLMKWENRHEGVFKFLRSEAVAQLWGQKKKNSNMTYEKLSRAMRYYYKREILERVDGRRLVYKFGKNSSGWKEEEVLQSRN
Outline: as §1

CRX = CRX (Homo sapiens, UniProt O43186 1-299); details: protein: recombinant; tags: N-terminal GST; dsDNA, one strand shown
Outline: as §1

ETV1 = ETV1 (Homo sapiens, UniProt P50549 1-477); details: protein: recombinant; tags: N-terminal GST; dsDNA, one strand shown
Outline: as §1

HSF1, sequence (Q00613 whole entry): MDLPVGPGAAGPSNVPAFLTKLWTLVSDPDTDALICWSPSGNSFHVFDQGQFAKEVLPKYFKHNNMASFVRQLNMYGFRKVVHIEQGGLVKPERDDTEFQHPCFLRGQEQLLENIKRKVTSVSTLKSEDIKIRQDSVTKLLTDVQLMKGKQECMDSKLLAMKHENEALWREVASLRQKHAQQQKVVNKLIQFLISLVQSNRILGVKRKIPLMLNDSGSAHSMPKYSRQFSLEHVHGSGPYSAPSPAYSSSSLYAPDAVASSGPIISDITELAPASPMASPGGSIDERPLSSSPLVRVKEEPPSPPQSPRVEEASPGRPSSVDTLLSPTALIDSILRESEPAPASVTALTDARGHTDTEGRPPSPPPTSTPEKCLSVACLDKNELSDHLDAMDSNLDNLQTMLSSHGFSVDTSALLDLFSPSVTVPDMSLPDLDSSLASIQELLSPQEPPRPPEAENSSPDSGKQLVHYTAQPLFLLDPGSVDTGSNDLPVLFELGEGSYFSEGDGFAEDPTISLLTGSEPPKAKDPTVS
ETV1, sequence (P50549 whole entry): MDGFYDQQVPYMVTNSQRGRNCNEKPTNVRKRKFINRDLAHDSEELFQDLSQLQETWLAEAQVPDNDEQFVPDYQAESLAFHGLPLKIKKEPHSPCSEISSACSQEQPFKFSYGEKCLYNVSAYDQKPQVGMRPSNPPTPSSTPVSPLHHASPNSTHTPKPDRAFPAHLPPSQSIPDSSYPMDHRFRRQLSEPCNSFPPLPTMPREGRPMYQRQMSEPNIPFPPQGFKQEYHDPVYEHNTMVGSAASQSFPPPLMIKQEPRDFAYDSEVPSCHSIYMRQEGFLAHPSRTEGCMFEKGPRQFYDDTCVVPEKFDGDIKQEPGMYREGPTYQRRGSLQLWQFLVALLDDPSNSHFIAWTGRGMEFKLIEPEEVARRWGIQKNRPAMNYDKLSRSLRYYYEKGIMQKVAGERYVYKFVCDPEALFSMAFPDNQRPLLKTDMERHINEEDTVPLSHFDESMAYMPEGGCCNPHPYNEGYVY
CRX, sequence (O43186 whole entry): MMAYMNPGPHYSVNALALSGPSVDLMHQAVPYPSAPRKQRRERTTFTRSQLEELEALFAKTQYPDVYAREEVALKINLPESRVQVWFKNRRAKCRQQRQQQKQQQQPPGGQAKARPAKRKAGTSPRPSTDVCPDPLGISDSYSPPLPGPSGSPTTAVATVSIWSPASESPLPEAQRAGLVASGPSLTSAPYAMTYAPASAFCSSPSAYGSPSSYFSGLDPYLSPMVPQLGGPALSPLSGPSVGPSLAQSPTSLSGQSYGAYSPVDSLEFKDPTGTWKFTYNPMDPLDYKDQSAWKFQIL
ELF4, sequence (Q99607 whole entry): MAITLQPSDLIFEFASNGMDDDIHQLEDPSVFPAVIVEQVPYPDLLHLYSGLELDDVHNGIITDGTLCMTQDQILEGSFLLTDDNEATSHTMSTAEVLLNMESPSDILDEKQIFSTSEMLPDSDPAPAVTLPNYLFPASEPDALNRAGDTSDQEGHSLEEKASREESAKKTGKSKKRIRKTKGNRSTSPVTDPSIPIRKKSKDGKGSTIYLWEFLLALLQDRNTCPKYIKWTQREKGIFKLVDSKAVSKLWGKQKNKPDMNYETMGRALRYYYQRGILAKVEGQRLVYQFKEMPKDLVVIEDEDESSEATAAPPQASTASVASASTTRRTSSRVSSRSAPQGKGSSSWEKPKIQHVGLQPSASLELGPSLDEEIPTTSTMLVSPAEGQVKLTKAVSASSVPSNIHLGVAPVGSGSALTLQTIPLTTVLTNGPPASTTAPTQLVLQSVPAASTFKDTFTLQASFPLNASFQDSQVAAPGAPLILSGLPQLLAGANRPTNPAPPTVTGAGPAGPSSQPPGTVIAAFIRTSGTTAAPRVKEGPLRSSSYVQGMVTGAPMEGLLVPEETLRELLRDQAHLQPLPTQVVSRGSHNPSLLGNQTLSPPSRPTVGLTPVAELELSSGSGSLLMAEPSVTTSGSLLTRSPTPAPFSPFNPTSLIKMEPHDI
ETV5, sequence (P41161 whole entry): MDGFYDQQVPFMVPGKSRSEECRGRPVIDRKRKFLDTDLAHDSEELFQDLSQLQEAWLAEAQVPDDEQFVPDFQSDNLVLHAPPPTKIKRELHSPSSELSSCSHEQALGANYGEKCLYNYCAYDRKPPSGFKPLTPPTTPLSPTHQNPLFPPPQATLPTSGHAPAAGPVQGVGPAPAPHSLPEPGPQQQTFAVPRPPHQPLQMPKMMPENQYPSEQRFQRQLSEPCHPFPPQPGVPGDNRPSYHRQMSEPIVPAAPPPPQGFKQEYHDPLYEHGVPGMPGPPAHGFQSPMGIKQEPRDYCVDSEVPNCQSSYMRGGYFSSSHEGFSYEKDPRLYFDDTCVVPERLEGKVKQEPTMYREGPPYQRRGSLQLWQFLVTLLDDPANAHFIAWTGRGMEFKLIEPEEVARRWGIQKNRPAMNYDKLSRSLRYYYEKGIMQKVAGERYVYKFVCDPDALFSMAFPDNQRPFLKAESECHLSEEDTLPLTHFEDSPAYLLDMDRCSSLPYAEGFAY
ELF1, sequence (P32519 whole entry): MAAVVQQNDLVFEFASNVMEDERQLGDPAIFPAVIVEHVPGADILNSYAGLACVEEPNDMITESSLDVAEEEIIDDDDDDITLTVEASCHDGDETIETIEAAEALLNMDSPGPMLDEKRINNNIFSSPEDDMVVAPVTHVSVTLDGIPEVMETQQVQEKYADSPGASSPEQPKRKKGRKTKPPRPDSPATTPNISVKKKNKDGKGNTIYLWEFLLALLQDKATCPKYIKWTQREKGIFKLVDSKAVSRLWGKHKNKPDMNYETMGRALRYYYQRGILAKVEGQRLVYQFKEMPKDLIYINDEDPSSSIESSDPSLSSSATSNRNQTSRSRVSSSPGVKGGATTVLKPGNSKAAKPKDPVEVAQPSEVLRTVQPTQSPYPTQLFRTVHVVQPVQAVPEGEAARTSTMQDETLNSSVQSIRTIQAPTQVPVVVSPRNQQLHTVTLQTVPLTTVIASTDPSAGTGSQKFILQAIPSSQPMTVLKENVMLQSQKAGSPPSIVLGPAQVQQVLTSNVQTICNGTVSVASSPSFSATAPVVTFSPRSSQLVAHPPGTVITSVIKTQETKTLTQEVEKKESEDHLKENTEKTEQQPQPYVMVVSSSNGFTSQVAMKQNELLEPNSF
SPIB, sequence (Q01892 whole entry): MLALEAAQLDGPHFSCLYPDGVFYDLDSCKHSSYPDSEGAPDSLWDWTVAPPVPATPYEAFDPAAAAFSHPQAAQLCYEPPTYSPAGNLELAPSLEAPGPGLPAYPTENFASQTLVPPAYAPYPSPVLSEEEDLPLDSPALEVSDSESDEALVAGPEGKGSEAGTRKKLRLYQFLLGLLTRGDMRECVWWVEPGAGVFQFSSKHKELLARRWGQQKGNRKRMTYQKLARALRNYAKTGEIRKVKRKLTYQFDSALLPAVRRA

Which binding signal (FLI1) does the source give for ATCCCT here?
Its binding signal is 1.35 fold enrichment (6-mer frequency, TF over GST control).

And the binding signal (ELK1)?
Its binding signal is 1.28 fold enrichment (6-mer frequency, TF over GST control).

And the binding signal (GABPA)?
Its binding signal is 1.22 fold enrichment (6-mer frequency, TF over GST control).

And the binding signal (ERG)?
The binding signal was 1.24 fold enrichment (6-mer frequency, TF over GST control).

And the binding signal (ELF1)?
Its binding signal is 1.31 fold enrichment (6-mer frequency, TF over GST control).

What about the binding signal (EHF) of the same sequence?
The binding signal was 1.22 fold enrichment (6-mer frequency, TF over GST control).

What about the binding signal (SPI1) of the same sequence?
Its binding signal is 1.16 fold enrichment (6-mer frequency, TF over GST control).

What about the binding signal (SPIB) of the same sequence?
Its binding signal is 1.27 fold enrichment (6-mer frequency, TF over GST control).

What about the binding signal (ELK3) of the same sequence?
The binding signal was 1.12 fold enrichment (6-mer frequency, TF over GST control).

And the binding signal (FEV)?
The binding signal was 1.3 fold enrichment (6-mer frequency, TF over GST control).

And the binding signal (ETV5)?
Its binding signal is 1.3 fold enrichment (6-mer frequency, TF over GST control).

And the binding signal (HSF1)?
Its binding signal is 1.64 fold enrichment (6-mer frequency, TF over GST control).

What about the binding signal (SPIC) of the same sequence?
The binding signal was 1.27 fold enrichment (6-mer frequency, TF over GST control).

And the binding signal (ELF4)?
Its binding signal is 1.38 fold enrichment (6-mer frequency, TF over GST control).

And the binding signal (ELK4)?
Its binding signal is 1.33 fold enrichment (6-mer frequency, TF over GST control).

What about the binding signal (ETV2) of the same sequence?
Its binding signal is 1.13 fold enrichment (6-mer frequency, TF over GST control).

And the binding signal (ELF3)?
Its binding signal is 1.22 fold enrichment (6-mer frequency, TF over GST control).

And the binding signal (CRX)?
Its binding signal is 2.17 fold enrichment (6-mer frequency, TF over GST control).

What about the binding signal (ETV1) of the same sequence?
The binding signal was 1.21 fold enrichment (6-mer frequency, TF over GST control).
